# Bioassay records from PubChem.
# NPR1 activator: GC-A stimulated cGMP production enhancers – HEK293 GC-A cells, cGMP TR-FRET, EC30 ANP, primary screen; activation, % at 10 µM; hit rate 0.14% among 370,000; AID 1671463, 2021; 0% at EC30 ANP, 100% saturating ANP; in the data active = activation above about 40%
# GC-B act: human GC-B receptor activators, primary screen, HEK293 GC-B cells, cGMP TR-FRET, EC30 CNP. Atrial natriuretic peptide receptor 2 (Homo sapiens), P20594. 0% at EC30 CNP, 100% saturating CNP. activation, % at 10 µM. hit rate 0.11% among 370,000. AID 1920062, 2024;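 active = activation at 10 µM reaching about 35% in either raw or pattern-adjusted values, limit read from the data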
# Rce1 inhib: yeast Rce1p protease inhibitors, primary screen, biochemical, fluorescence, cell-free homogeneous; yeast membranes, quenched prenylated peptide cleavage fluorescence; CAAX prenyl protease 2 (Saccharomyces cerevisiae (strain ATCC 204508 / S288c)), Q03530; hit rate 0.27% among 290,000; calls only;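 active = fall in fluorescence gain of 50% or more versus controls, with final raw signal at or below 3038400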;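 also: plate controls were neutral control wells for no effect and wells lacking membranes for full effect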
# PfM18AAP inh-1: PfM18AAP inhibitors, malaria aminopeptidase, primary screen, biochemical, QFRET, recombinant enzyme; M18 aspartyl aminopeptidase (Plasmodium falciparum 3D7); H-Glu-NHMec fluorogenic cleavage; inhibition, % at 7.35 µM; hit rate 1.2% among 290,000; AID 1822, 2009;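 active = inhibition above the campaign mean inhibition over all tested compounds plus 3 SD, cut at about 28% in these data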;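 also: 0% = plate median of test compound wells and 100% = 2 mM ZnCl2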
# PLC-beta3 inh: human PLC-beta3 inhibitors, primary screen, biochemical, fluorescence. hit rate 0.18% among 370,000. inhibition, % at 12.2 µM. AID 720704, 2013. Purified PLC-beta3, fluorogenic substrate; in the data active = inhibition above about 11%;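 also: 0% = median of compound wells on plate and 100% = full blocker control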
# PLCg1 inh: PLC-gamma1 enzyme inhibitors, primary screen, biochemical, fluorescence, purified enzyme; hit rate 0.84% among 370,000; inhibition, % at 12.2 µM; fluorogenic substrate; in the data active = inhibition above about 9.5%
# PfM18AAP inh-2: PfM18AAP inhibitors, malaria aminopeptidase, confirmation, biochemical, QFRET, recombinant enzyme, triplicate. H-Glu-NHMec fluorogenic cleavage. hit rate 28% among 2,400. shares compounds with PfM18AAP inh-1. inhibition, % at 7.35 µM;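 active = mean inhibition over replicate wells above the hit cutoff set for the earlier primary screen, cut at about 29% in these data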;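 also: 0% = median of test compound wells and 100% = 2 mM ZnCl2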
# CTSL1 counter: cathepsin L1 inhibitors, retest, confirmation, counter-screen for PFM18AAP inhibitor project, biochemical, QFRET, triplicate; shares compounds with PfM18AAP inh-1; purified cathepsin L1, Z-Leu-Arg-MCA fluorescence; inhibition, % at 5.96 µM; 2,400 tested, under 10 active; AID 2178, 2009;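 active = average inhibition across replicates above the hit cutoff set in the earlier primary screen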;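 also: 0% = median of test compound wells and 100% = Z-Phe-Ala-diazomethylketone 1 µM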
# Starred values were filed as active, the others as inactive; i = inactive; nt = not tested or not shown. In the library only some 2.2% were active in any assay of this set; here they are far more common.
SMILES,NPR1 activator,GC-B act,Rce1 inhib,PfM18AAP inh-1,PLC-beta3 inh,PLCg1 inh,PfM18AAP inh-2,CTSL1 counter
CCn1c2ccccc2c2cc(NC(=O)CSc3nnc(-c4ccccc4)n3Cc3ccco3)ccc21,-4.0,10.7,nt,nt,-7.5,-5.9,nt,nt
COc1ccc(CNC(=O)c2ccc3c(c2)N(C)C(=O)CS3=O)cc1 (stereo not given),-3.2,3.1,i,47.1*,4.0,0.4,-15.2,4.9
N#CCC(=O)N/N=C/c1ccc(Sc2nc3ccccc3s2)o1,0.8,0.2,i,41.1*,-3.4,-3.3,-50.9,-7.4
Cc1ccc(C(=O)NNC(=O)C2CCN(S(=O)(=O)c3ccc(C)cc3)CC2)cc1,1.9,6.3,i,4.1,-3.2,3.3,nt,nt
COc1ccc(-n2c(SCC#N)nc3c(sc(=S)n3-c3ccccc3)c2=O)c(OC)c1,3.1,5.4,i,34.8*,-4.9,2.9,23.0,3.0
C[C@@H]1O[C@@H](Oc2c(-c3cc(O)c(O)c(O)c3)oc3cc(O)cc(O)c3c2=O)[C@H](O)[C@H](O)[C@H]1O,-2.6,-1.8,i,46.5*,2.8,3.9,11.5,-1.1
Cc1ccc(-c2nc3ncccn3c2NC(=O)c2cccc(C)c2)cc1,-3.2,2.1,nt,nt,-349.2,-270.8,nt,nt
COc1ccc2c(c1)S/C(=C\C(=O)c1ccncc1)N2C,-0.1,-6.4,i,38.6*,-17.6,-15.1,27.2,5.8
Cc1ccc(-c2csc3n[nH]c(=S)n23)cc1,-0.3,-6.7,i,63.4*,1.5,4.8,51.9*,-0.4
CCn1c(=O)n(CC)c2cc(N3CCCC3)c(NC(=O)c3c(F)cccc3F)cc21,1.4,0.8,i,35.2*,-11.3,-4.9,-20.2,1.9
COc1cccc(/C=N/Nc2nnc(C)n2N)c1O,-4.7,-3.5,i,38.9*,4.8,2.1,-7.8,-0.2
COc1cc(C2C(C#N)=C(N)OC3=C2C(=O)CCC3)cc2c1OCO2 (stereo not given),-2.7,-1.7,i,34.2*,-4.3,-2.3,-41.7,-3.9
C#CCN(C1CC1)S(=O)(=O)c1ccccc1Br,4.9,4.1,nt,nt,2.7,0.2,nt,nt
FC(F)(F)c1ccc(Cn2ccc3ccc(-c4ccc5ccn(Cc6ccccc6)c5c4)cc32)cc1,-4.1,-3.0,nt,nt,-59.5,-62.1,nt,nt
COCn1c(-c2ccc(OC)cc2)nc2ccccc21,6.0,0.1,i,2.8,-1.5,-0.2,nt,nt
Cn1c(=O)[nH]c(=O)c2c1nc(SCCN1CCCCC1)n2CCCc1ccccc1,1.0,-2.0,nt,54.6*,-1.0,2.2,7.5,-0.8
COCCCN1C(=O)[C@H](CC(=O)N2CCN(C(=O)c3ccco3)CC2)[C@]2(C(=O)OC)CCCCC=C12,3.4,-1.1,nt,nt,0.9,3.1,nt,nt
Cc1ccc(NC(=S)C2=C(O)c3sccc3N(C)S2(=O)=O)cc1,2.3,-1.3,i,48.9*,-40.5,-33.4,-32.3,4.5
COc1cc(OC)cc(C(=O)NCC(=O)N2CCN(c3ccc(O)cc3)CC2)c1,-2.7,-6.4,i,35.6*,-16.7,-3.6,-24.6,-3.0
Cc1nc2ccccn2c1-c1csc(Nc2cccc(O)c2)n1,1.1,0.3,i,37.5*,-53.3,-36.1,23.4,4.8
CN(C)Cc1c(C(C)(C)O)[nH]c2cc(F)ccc12,2.1,0.0,nt,nt,0.1,-4.0,nt,nt
Cc1cccc(-c2nnc(SCC(=O)Nc3ccc(-c4nc5ccc(C)cc5s4)cc3)n2Cc2ccco2)c1,3.8,-3.7,nt,nt,-38.9,-23.6,nt,nt
CC(=O)C1=C(C)NC(SCc2cccc([N+](=O)[O-])c2)=C(C#N)C1c1ccco1 (stereo not given),3.1,2.5,i,32.2*,1.1,0.3,-18.1,-0.4
COc1cc(C)nc(NS(=O)(=O)c2ccccc2)n1,-0.1,-4.6,i,2.2,0.5,0.9,nt,nt
COc1ccc(C2Nc3ccccc3C(=O)N2Cc2ccccc2)cc1COc1ccc(NC(C)=O)cc1 (stereo not given),-14.9,-14.0,nt,nt,-373.5,-267.7,nt,nt
SMILES,NPR1 activator,GC-B act,Rce1 inhib,PfM18AAP inh-1,PLC-beta3 inh,PLCg1 inh,PfM18AAP inh-2,CTSL1 counter
COc1ccc(N2C(=O)/C(=C/c3cccs3)NC2=S)cc1,14.0,11.8,i,7.1,-0.7,-3.5,nt,nt
CC(C)C(c1nnnn1Cc1ccc(F)cc1)N1CCN(c2ccc(O)cc2)CC1 (stereo not given),-2.3,-1.8,i,31.9*,-5.7,-1.6,-11.4,0.5
Cc1ccc(CN2CCCCC(NC(=O)c3ccc(C)cc3)C2=O)cc1 (stereo not given),1.1,1.2,nt,nt,0.2,1.2,nt,nt
CN=c1scc(-c2cccs2)n1/N=C/c1ccccc1O,14.1,9.9,i,5.7,-278.8,-146.8,nt,nt
O=C1CCCC(O)=C1N=Nc1cccc(C(=O)O)c1,1.4,1.8,i,11.0,2.5,3.3,nt,nt
Cc1ccc(SCC(=O)N(C)C2CCS(=O)(=O)C2)cc1 (stereo not given),2.6,6.5,i,-0.6,1.6,-0.9,nt,nt
CCOC(=O)c1c(-c2ccco2)csc1N,-0.2,-0.8,i,21.2,-29.1,-22.6,nt,nt
FC(F)(F)c1ccccc1NC(=S)NN=C1CCCCCC1,0.0,2.6,nt,39.1*,-3.6,-0.8,-23.0,-1.1
COc1cc(/C=N/Nc2cc(C)nc(NS(=O)(=O)c3ccccc3)n2)ccc1O,-8.2,-8.6,i,32.5*,-76.6,-51.7,-23.0,-6.3
O=C(OCn1ncc(Cl)c(Cl)c1=O)c1ccc(F)cc1,nt,nt,i,1.6,nt,nt,nt,nt
C=CCN=c1scc(-c2ccco2)n1/N=C/c1ccc(O)c(O)c1O,1.7,4.2,i,44.8*,-11.9,-3.4,3.7,-1.5
CCCCCCC/C=C(\C)[C@@H](O)[C@@H](C)C(=O)N1CCC[C@@H]1C(=O)O[C@H](C(=O)O[C@@H](C)C(=O)O)[C@@H](C)CC,0.6,-0.2,nt,nt,1.2,0.3,nt,nt
Cc1occc1-c1nnc(SCC(=O)Nc2ccccc2)n1CCc1ccccc1,-10.2,-7.0,i,0.6,2.4,2.5,nt,nt
O=C(NCc1ccccc1)C(=O)NCC(c1ccco1)N1CCOCC1 (stereo not given),nt,nt,i,0.8,nt,nt,nt,nt
